From PubChem BioAssay
A selection: hits, their analogues and other compounds. The true share with any hit is near 12%.
BAZ2B inh = BAZ2B (human) inhibition. AlphaScreen BAZ2B-H3K14Ac peptide displacement. Potency, µM (highest dose often 114 µM), for the others: top-dose activity change, negative = inhibition, most hits filed as inhibitors. 360,000 tested, 4.4% active. AID 504333; note: % is set by controls: 0 for no effect and ±100 for the full control effect; nearly all actives have a fitted effect of over 60% in size
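Multi-concentration screen (max 110 uM) measuring displacement of acetylated histone H3 peptide from BAZ2B by AlphaScreen, using 50 nM protein, 50 nM peptide and 10 ug/mL streptavidin donor plus Ni-chelate acceptor beads.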
G9a inh = G9a (human) methyltransferase inhibition; AID 504332; Potency, µM (doses to about 102 µM), for inactives: at the top dose activity, negative = inhibition, actives largely listed as inhibitors; G9a H3K9 monomethylation, AlphaScreen, 2 h; 350,000 tested, 8.8% active; Q96KQ7; note: % is set by controls: 0 for no effect and ±100 for the full control effect; nearly all actives have a fitted effect of over 75% in size
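Methyltransferase reactions run at room temperature for 2 h (20 nM enzyme, 500 nM biotin-H3K9 peptide, 20 uM SAM) after a 15 min compound preincubation; product detected by AlphaScreen beads and anti-H3K9me1 antibody.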
JMJD2A Tudor inh = blocks the human JMJD2A Tudor domain; O75164; AlphaScreen JMJD2A-Tudor / H3K4me3 peptide binding; Potency, µM (highest dose often 114 µM), without a hit: at the highest dose activity change, negative = inhibition, usual class: inhibitors; 390,000 tested, 4.4% active; AID 504339; note: % is set by controls: 0 for no effect and ±100 for the full control effect; nearly all actives have a fitted effect of over 50% in size
Sfp inh = inhibitors of Bacillus subtilis Sfp phosphopantetheinyl transferase. Q9F4F7. 310,000 tested, 3.5% active. Biochemical Sfp PPTase activity, qHTS. Potency, µM, for inactives: largest response in the series, negative = inhibition, usual class: inhibitors;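 note: the enzyme is Sfp with the accession as filed and its product quenches rhodamine fluorescence; 0% = enzyme reaction without inhibitor and -100% = no enzyme wells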
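After 15 min at room temperature with compound, 15 nM Sfp received 5 uM rhodamine-CoA plus 12.5 uM BHQ-2-ybbR (50 mM Hepes pH 7.6, 10 mM MgCl2). Rate came from the fluorescence difference over 30 min, ex 525/em 598 nm.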
L3MBTL1 block = L3MBTL1 (human) inhibition; AlphaScreen L3MBTL1–H3K9me1 peptide binding; Potency, µM (series often up to 57.1 µM), for the others: at the highest dose activity, negative = inhibition, most hits filed as inhibitors; 230,000 tested, 0.66% active; AID 485360; note: % is set by controls: 0 for no effect and ±100 for the full control effect; nearly all actives have a fitted effect of over 60% in size
Target sequence (Q9Y468 whole entry, looked up): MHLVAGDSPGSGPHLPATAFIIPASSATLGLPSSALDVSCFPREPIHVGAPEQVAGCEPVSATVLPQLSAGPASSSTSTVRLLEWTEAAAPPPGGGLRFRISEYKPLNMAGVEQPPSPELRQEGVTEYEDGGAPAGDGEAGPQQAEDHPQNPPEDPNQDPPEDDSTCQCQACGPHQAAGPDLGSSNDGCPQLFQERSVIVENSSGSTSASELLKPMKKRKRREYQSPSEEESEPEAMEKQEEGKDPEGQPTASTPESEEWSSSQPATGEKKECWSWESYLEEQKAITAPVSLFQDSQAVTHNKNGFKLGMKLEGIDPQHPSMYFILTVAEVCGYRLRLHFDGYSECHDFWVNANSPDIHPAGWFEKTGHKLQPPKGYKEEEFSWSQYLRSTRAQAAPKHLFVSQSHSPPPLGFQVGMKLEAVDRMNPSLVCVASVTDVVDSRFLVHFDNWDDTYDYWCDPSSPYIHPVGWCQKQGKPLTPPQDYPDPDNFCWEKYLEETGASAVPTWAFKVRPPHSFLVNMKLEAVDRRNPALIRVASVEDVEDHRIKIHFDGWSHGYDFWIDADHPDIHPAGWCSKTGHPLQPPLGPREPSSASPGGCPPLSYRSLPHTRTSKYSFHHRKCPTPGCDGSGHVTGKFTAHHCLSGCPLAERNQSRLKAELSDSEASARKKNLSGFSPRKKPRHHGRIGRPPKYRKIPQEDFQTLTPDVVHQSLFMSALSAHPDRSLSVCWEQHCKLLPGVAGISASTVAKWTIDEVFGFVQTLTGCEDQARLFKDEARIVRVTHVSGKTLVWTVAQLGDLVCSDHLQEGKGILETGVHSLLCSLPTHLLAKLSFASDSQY
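L3MBTL1 50 nM + b-AHA-H3(1-15)K9me1 75 nM, 30 min RT; compound added, 30 min RT; streptavidin donor/Ni-chelate acceptor beads 10 ug/mL each final, 30 min RT dark; AlphaScreen read.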
HP1b chromo inh = blocks HP1-beta chromodomain binding to methylated histone tails. AlphaScreen HP1-beta / biotin-H3K9me3 peptide binding. AID 540317. 390,000 tested, 0.56% active. Potency, µM (highest dose often 114 µM), without a hit: at the highest dose activity change, negative = inhibition, actives largely listed as inhibitors. P83916; note: nearly all actives have a fitted effect of over 70% in size
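Compound inhibition of the preformed complex between 50 nM HP1-beta and 50 nM biotinylated H3K9me3 peptide was read by AlphaScreen. Buffer was PBS pH 7.4 with 0.01% Tween-20. Incubations ran 30 min at room temperature, with 10 ug/mL donor/acceptor beads.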
* = called active by the depositor; u = inconclusive; x = not tested or not shown; [ ] = remark or other dose. Calls come from the whole dose curve; as a rule, active = well fitted curve in the direction sought with a large enough effect; inconclusive = small, poorly fitted or top-dose-only effect, or another doubt; inactive = no such curve, though single readings can be large; an effect the other way counts as inactive or inconclusive. Potency is the fitted concentration of half-maximal effect.

SMILES | BAZ2B inh | G9a inh | JMJD2A Tudor inh | Sfp inh | L3MBTL1 block | HP1b chromo inh
COc1cc(/C=C2\SC(=S)N(NS(=O)(=O)c3ccccc3)C2=O)cc(OC)c1OC | u | u | u | 79.4µM* | u | -14.3%
COc1ccc(N(CC(=O)NCCc2ccc(C)cc2)S(=O)(=O)c2c(C)nn(C)c2C)cc1 | x | -3.4%[59 µM] | -16.7% | x | x | 30.8%
CC1=C(C(=O)Nc2ccccc2)C(c2cccc(Cl)c2)n2nc(SCC(=O)c3ccc(C)cc3)nc2N1 (stereo not given) | 0.8% | 3.9%[59 µM] | -18.0% | x | x | -5.1%
O=C(O)c1ccccc1NC(c1ccccc1)c1ccc2cccnc2c1O (stereo not given) | x | x | 28.2µM* | x | x | 25.1µM*
Cc1cccc(-n2c(=O)c3c(c4cc(C)ccc4n3C)n(CC(=O)NCCC3=CCCCC3)c2=O)c1 | -5.2% | -0.2%[59 µM] | -6.9% | x | x | 33.2%
O[C@@H]1COC(Nc2ccc(N=Nc3ccccc3)cc2)C[C@@H]1O (stereo not given in full) | u | 44.7µM* | u | 8.3% | x | u
COC(=O)C1Cc2c([nH]c3ccccc23)C(C(C)C)N1 (stereo not given) | -13.3% | 44.7µM* | -2.0% | -3.2% | x | 19.8%
O=C(COC(=O)C12CC3CC(CC(O)(C3)C1)C2)Nc1cccc(Br)c1 | 4.4% | u | -13.8% | x | 6.5% | 6.2%
CN(C)C/C(Cl)=C(\Cl)c1ccccc1 | 3.3% | 14.1µM* | -34.0% | -5.3% | -0.1% | 39.5%
O=C(Nc1cccc(C(F)(F)F)c1)N1CC2CCCN2c2ccccc21 (stereo not given) | 28.2µM* | u | 50.1µM* | x | x | u
O=C(Nc1ccccc1)C1CCCN1S(=O)(=O)c1cccs1 (stereo not given) | -8.4% | u | -8.5% | x | 37.7% | 25.4%
CCCCOc1ccc(/C(O)=C2/C(=O)C(=O)N(Cc3cccnc3)C2c2ccncc2)c(C)c1 (stereo not given) | -18.9% | 44.7µM* | -15.2% | 1.5% | -3.4% | 23.3%
COc1ccc(NC(=O)CSC2=C(C#N)C(c3ccco3)C3=C(CCCC3=O)N2)c(OC)c1 (stereo not given) | 79.4µM* | 44.7µM* | -27.7% | u | x | -9.2%
COc1ccc(NC(=O)CSc2c(C)nn(-c3nnc(C)c(=O)[nH]3)c2C)cc1 | 31.6µM* | 12.6µM* | 39.8µM* | 50.1µM* | 0.4% | 40.7%
CCOc1ccc(NC(=O)CCc2c(C)nc3cc(-c4ccc(Cl)cc4)nn3c2C)cc1 | -19.5% | 0.708µM* | -12.8% | x | x | 18.6%
COCCNC(=O)NC(=O)COC(=O)c1ccc2[nH]c3c(c2c1)CCCC3 | -2.0% | -25.1% | -18.2% | 7.4% | x | 19.1%
COc1ccc(NC2c3ccccc3C(=O)N2c2ccccn2)cc1 (stereo not given) | 56.2µM* | u | -35.1% | -8.7% | u | 4.9%
CCN(CC)S(=O)(=O)c1ccc(NC2c3ccccc3C(=O)N2c2ccc(C)cn2)cc1 (stereo not given) | 4.8% | 39.8µM* | -13.2% | 8.0% | 2.8% | 28.1%
CCOc1ccc(S(=O)(=O)N2CCN(c3nc(-c4ccccc4)nc4ccccc34)CC2)cc1OCC | x | x | -23.4% | x | x | 25.8%
O=C(NCCO)c1ccc2[nH]c3c(c2c1)CCCC3 | -28.7% | u | -19.3% | -4.4% | 1.2% | 0.3%
Fc1cccc(CNC2CCN(CCc3ccccc3)CC2)c1 | -28.0% | 2.0% | -18.9% | -26.8% | -0.7% | 35.4%
CC(C)(C)N1C(=O)[C@H]2[C@@H]3[C@H](O)[C@H](O)CC(=O)[C@H]3CC[C@H]2C1=O | x | x | x | 11.2% | x | x
COc1ccccc1N=C1SCC(=O)N1c1ccccc1OC | -3.5% | 28.2µM* | -12.1% | 4.47µM* | 4.4% | u
Cc1c(-c2ccccc2)n[nH]c1C(=O)NN | -23.6% | 39.8µM* | -4.3% | 12.5% | 2.2% | 36.4%
COc1cc(-c2nc3ccc4ccccc4c3c3c2CCC3)cc(OC)c1O | u | 79.4µM* | u | -14.2% | -12.1% | u
SMILES | BAZ2B inh | G9a inh | JMJD2A Tudor inh | Sfp inh | L3MBTL1 block | HP1b chromo inh
O=C(Oc1cc(=O)oc2c1c(=O)n1c3c(cccc23)CC1)c1ccc(F)cc1 | u | x | -31.0% | 7.4% | -10.2% | 33.9%
CCOC(=O)C1CCCN(CC(=O)c2ccc(F)cc2)C1 (stereo not given) | 20µM* | u | 3.55µM* | 50.1µM* | x | u
COC(=O)C1=C(C(=O)OC)[C@@H]2N(Cc3ccccc3)c3ccccc3[C@@]23C[C@@H](C(=O)OC)N(S(=O)(=O)c2ccc(C#N)cc2)C3=N1 | x | x | x | -9.6% | x | x
COc1ccc(Cl)cc1NC(=O)CSC1=Nc2ccccc2C2=NC(CCC(=O)NCc3ccc(F)cc3)C(=O)N12 (stereo not given) | -14.6% | -6.5%[59 µM] | -8.2% | x | x | 40.4%
CC(C)(C)OC1NS(=O)(=O)OCC1NCOC(Cl)(Cl)Cl (stereo not given) | 50.1µM* | 31.6µM* | 79.4µM* | 12.6µM* | 1.4% | 6.8%
COc1ccc(/C=C2\C(=O)NC(=S)N2C(=O)c2ccc(F)cc2)cc1 | 56.2µM* | u | u | u | u | -2.2%
N[C@@H](Cc1ccc(O)cc1)C(=O)O | x | 2.8%[59 µM] | x | -5.7% | x | x
Cc1cccc(NC(=O)c2ccc(-c3ccccc3[N+](=O)[O-])o2)c1 | u | -4.4%[0.501 µM] | u | 50.1µM* | -20.1% | -5.7%
CCOC(=O)Cn1c(=O)c2c(nc(N3CCOCC3)n2Cc2ccccc2)n(C)c1=O | -13.1% | 2.1%[59 µM] | -16.7% | x | x | 22.3%
CCc1ccc(C(=O)c2cn(CC(=O)Nc3cccc(C)c3C)c3nc(C)ccc3c2=O)cc1 | u | -7.1%[59 µM] | u | x | x | 4.6%
CC(C)(C)N1C(=O)c2ccc(C(=O)O)cc2C1=O | 0.9% | 55.5%[59 µM] | -5.2% | 16.8% | 1.8% | 27.4%
Cc1ccc2[nH]c(O)c(N=O)c2c1 | 2.4% | -37.6% | -5.6% | 7.7% | u | 21.6%
Cc1ccc(C)c(CNC(=O)c2cnc3sc(N4CCCC4)nn3c2=O)c1 | -0.9% | 2.8%[59 µM] | -9.8% | x | x | -1.6%
